Screening data as filed in PubChem BioAssay.
KB-V1 cytotox = kills drug-selected multidrug resistant KB-V1 cells. 400,000 tested, 3.4% active. Potency, µM (top dose mostly 46.1 µM), usual class: cytotoxic. KB-V1 MDR cells viability, CellTiter-Glo, 72 h; note: % is set by controls: 0 for no effect and ±100 for the full control effect; nearly all actives have a fitted effect of over 60% in size
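Potencies derive from concentration-effect curves fitted to normalized luminescence (CellTiter-Glo) of KB-V1 cells treated for 72 h at 37 degrees C in phenol-red-free DMEM containing 10% FBS.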
MCF10A rerep = inducers of DNA re-replication in MCF 10A breast cells; MCF 10A DNA re-replication, Hoechst nuclear intensity, 48 h; Potency, µM (doses to about 46.1 µM), inactives show at the highest dose activity, positive = re-replication, most hits filed as activators; 350,000 tested, 2.9% active; AID 624296; note: % of control where 0% means no effect; nearly all actives have a fitted effect of over 50% in size
SW480 rereplic = DNA re-replication induction in SW480 cells; SW480 DNA re-replication, Hoechst DNA content imaging, 48 h; Potency, µM (series often up to 46.1 µM), inactives show at the top dose re-replication activation, usual class: activators; 340,000 tested, 1.8% active; note: % of control where 0% means no effect; nearly all actives have a fitted effect of over 55% in size
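Quantitative HTS format with DMSO vehicle controls; 48 hr drug incubation at 37 C, then 40 min Hoechst staining and scanning imager measurement at 405 nm excitation.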
Gal4-VP16 FLuc = inhibits Gal4-VP16 luciferase reporter, ROR gamma counter-screen. 310,000 tested, 3.5% active. AID 2546. Potency, µM (highest dose often 53.6 µM), inactives show top-dose activity, negative = inhibition, hits mostly inhibitors. Drosophila S2 Gal4-VP16 UAS-luciferase, luminescence, 20 h;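 note: Gal4-VP16 expression switched on by copper sulfate through the metallothionein promoter; % is set by controls: 0 for no effect and ±100 for the full control effect; nearly all actives have a fitted effect of over 50% in size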
KB-3-1 cytotox = kills parental KB-3-1 adenocarcinoma cells | KB-3-1 viability, CellTiter-Glo ATP luminescence, 72 h | Potency, µM (titrated, usually from 46.1 µM), hits mostly cytotoxic | 400,000 tested, 1.4% active | AID 1347075; note: % is set by controls: 0 for no effect and ±100 for the full control effect; nearly all actives have a fitted effect of over 60% in size
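Cytotoxicity measured as CellTiter-Glo luminescence after 72 h at 37 C. Compound titrations were pinned onto drug-naive KB-3-1 parental adenocarcinoma cells grown in DMEM with 10% FBS, and normalized data fitted to concentration-response curves.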
RORgamma inh = inhibitors of mouse ROR gamma transcriptional activity | P51450 | Drosophila S2 Gal4-RORgamma UAS-luciferase reporter, 20 h | Potency, µM (highest dose often 53.6 µM), without a hit: top-dose activity change, negative = inhibition, actives largely listed as inhibitors | 310,000 tested, 5.4% active; note: % is set by controls: 0 for no effect and ±100 for the full control effect; nearly all actives have a fitted effect of over 60% in size
Target sequence (P51450 whole entry, looked up, the tested form may be a part): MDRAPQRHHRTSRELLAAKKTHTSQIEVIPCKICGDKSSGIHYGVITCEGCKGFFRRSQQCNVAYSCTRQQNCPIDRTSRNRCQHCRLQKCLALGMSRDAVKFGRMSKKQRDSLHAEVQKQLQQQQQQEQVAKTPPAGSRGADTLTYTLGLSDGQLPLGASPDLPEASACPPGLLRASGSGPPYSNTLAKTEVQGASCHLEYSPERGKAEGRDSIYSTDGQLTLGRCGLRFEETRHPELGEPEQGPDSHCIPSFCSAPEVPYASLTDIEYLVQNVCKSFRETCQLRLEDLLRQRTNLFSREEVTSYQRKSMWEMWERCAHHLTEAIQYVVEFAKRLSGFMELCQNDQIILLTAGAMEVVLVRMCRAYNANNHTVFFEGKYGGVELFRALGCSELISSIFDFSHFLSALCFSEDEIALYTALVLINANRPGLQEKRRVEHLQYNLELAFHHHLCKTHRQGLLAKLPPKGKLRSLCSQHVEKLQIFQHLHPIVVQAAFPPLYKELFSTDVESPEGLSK
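Read-out: Photinus luciferase luminescence; inhibitors lower reporter signal. Insect Schneider cells with Gal4-ROR gamma fusion under metallothionein promoter, UAS reporter; 700 uM final copper sulfate induction, 20 hr, ambient temperature.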
The depositor's hits bear a star; i = inactive; ? = inconclusive; . = no result shown; [ ] = dose if it differs, or a comment. A selection: hits, their analogues and other compounds. The true share with any hit is near 10%. Calls come from the whole dose curve; as a rule, active = well fitted curve in the direction sought with a large enough effect; inconclusive = small, poorly fitted or top-dose-only effect, or another doubt; inactive = no such curve, though single readings can be large; an effect the other way counts as inactive or inconclusive. Potency is the fitted concentration of half-maximal effect.

SMILES | KB-V1 cytotox | MCF10A rerep | SW480 rereplic | Gal4-VP16 FLuc | KB-3-1 cytotox | RORgamma inh
CCCOC(=O)c1ccc(Oc2c(-c3ccc(O)cc3O)n[nH]c2C)cc1 | i | ? | 2%[9.22 µM] | -20% | i | ?
CCOc1ccc(NC(=O)NCCCn2c(C)nc3cc(C)c(C)cc32)cc1 | 23µM* | 4% | 7% | -4% | i | -9%
CC(=O)c1cccc(NC(=O)Nc2cnn(Cc3ccc(Cl)cc3Cl)c2)c1 | 18µM* | ? | -2% | -2% | ? | 30%
CCNC(=O)CC1S/C(=N/N=C(\C)c2ccccc2)NC1=O (centres undefined) | i | 0% | -9% | -11%[10 µM] | i | -2%
CNc1nc(Cl)nc(Nc2ccccc2)n1 | 5.8µM* | ? | -20% | ? | ? | 16%
Cc1ccc2c(c1)Cc1nc3ccccc3nc1-2 | i | 2% | -7% | 14µM* | ? | 10µM*
O=C(O)CCC(=O)N1CCN(S(=O)(=O)c2ccc3ccccc3c2)CC1 | i | 0% | 9% | -2% | i | 2%
CC1(C)CC(=O)C=C(c2ccc(COC(=O)c3cccc(C(F)(F)F)c3)cc2)C1=O | i | . | . | . | i | .
CC(=O)Nc1ccc(C(=O)N2CCCC(c3cc(C(=O)NCc4ccc(F)cc4)no3)C2)cc1 (centres undefined) | i | . | . | . | i | .
CC(C)(C)NC(=O)C(CCc1ccccc1)n1c(=O)c(-c2cc3ccccc3[nH]2)nc2ccccc21 (centres undefined) | ? | . | . | . | i | .
C[C@H](NC(=O)c1[nH]cnc1C(=O)Nc1cccc(Cl)c1)c1ccccc1 | i | -6% | -3% | . | i | .
Cc1ccc2nc(-c3ccccc3)c(CN3CCN(c4ccccc4F)CC3)n2c1 | i | ? | 15% | ? | i | 8.9µM*
CCOc1ccc(CN2CCN(Cc3[nH]c4ccccc4c3C)CC2CCO)cc1 (centres undefined) | ? | ? | 23µM* | -13% | ? | 1%
CC1CCN(c2ccc(-c3cccs3)nn2)CC1 | ? | 0% | 17% | 2µM* | i | 2µM*
CCN1C(=O)S/C(=C/c2c(OCc3ccc(C(=O)O)cc3)ccc3ccccc23)C1=O | i | 6.5µM* | -405% | 4% | i | 11%
Cc1cc(OCCn2cc(C(=O)c3ccco3)c3ccccc32)ccc1Cl | i | . | . | . | i | .
CCOC(=O)c1c(NC(=S)N2CCCCC2)sc2c1CCN(C(=O)OCC)C2 | i | 21µM* | -44% | 0% | i | -40%
O=C(Nc1ccc(-c2nc3ccccc3[nH]2)cc1)c1ccc(Oc2ccccc2)cc1 | i | . | . | . | i | .
CCN[C@@H]1C[C@H](C)S(=O)(=O)c2sc(S(N)(=O)=O)cc21 | . | 8% | -2% | -7%[17 µM] | . | -1%[16.9 µM]
O=C(Cc1ccccc1)Nc1nnc(-c2ccncc2)s1 | i | . | . | . | i | .
COc1ccc(C(=O)COC(=O)c2ccc(NC(=O)c3ccccc3)cc2)cc1 | 15µM* | 4% | ? | -14% | i | -22%
COc1ccc(-c2cc(C(C)=O)c(C)n2CCC(=O)Nc2cccc(C)c2C)cc1 | i | . | . | . | i | .
COC(=O)C1(C(=O)OC)C[C@H]2CON=C2[C@H]1c1ccccc1 | . | . | . | 2% | . | -6%
Cc1cccc(NC(=S)NC(=O)c2ccco2)c1C | i | 12% | -2% | 11µM* | i | 3.5µM*
O=C(CNC(=O)c1ccc(Cl)cc1Cl)NCC1CCCO1 (centres undefined) | i | -1% | -7% | -1% | i | -3%
SMILES | KB-V1 cytotox | MCF10A rerep | SW480 rereplic | Gal4-VP16 FLuc | KB-3-1 cytotox | RORgamma inh
COc1ccc(OC)c(-c2cc(C(=O)Nc3c(C)n(C)n(-c4ccccc4)c3=O)no2)c1 | 23µM* | 16% | 3% | -12% | i | 8%
Cc1ccc(CNC(=O)C2CCN(c3nc4ccccc4n(C)c3=O)CC2)cc1 | i | . | . | . | i | .
Cc1nc2cccnc2n1-c1cccc(C(=O)N2CCN(c3cccc(Cl)c3)CC2)c1 | i | . | . | . | i | .
CCc1nnc(NC(=O)c2oc3ccc(Br)cc3c2C)s1 | i | 21µM* | -4% | . | i | .
CN(C)S(=O)(=O)c1cccc(N=c2scc(-c3ccc4c(c3)NC(=O)CO4)n2CC2CCCO2)c1 (centres undefined) | 16µM* | 9% | 2% | ? | ? | 1%
O=[N+]([O-])c1ccc(N2CCCC2)cc1NC1CC1 | 21µM* | ? | 9% | -4% | i | 36%
O=c1oc(CCO)cc2ccccc12 | i | 4% | -26% | . | i | .
COC(=O)c1cccc(Nc2nn3c(=O)c4cc5c(cc4nc3s2)OCO5)c1 | i | . | . | . | i | .
COC1(OC)C(/C=C/c2ccc(C)cc2)C(C#N)(C#N)C1(OC)OC (centres undefined) | i | 18µM* | ? | . | ? | .
Nc1c(-c2ccccc2)nc(Cl)nc1-c1ccccc1 | ? | 10% | 1% | 2% | i | 14%
Cc1cnc(NC(=O)c2nn(C)cc2[N+](=O)[O-])s1 | ? | 4.1µM* | 3.7µM* | -1% | ? | 21%
O=C(Nc1nnc(-c2ccc(F)cc2)o1)C1CCCN1S(=O)(=O)c1cccs1 (centres undefined) | ? | -1% | ? | . | i | .
O=[N+]([O-])c1ccc(-c2cnc3ccccc3n2)cc1 | i | 4% | 2% | 19% | i | 26%
COC(=O)c1ccc(OC)c(Cn2c(=O)n(-c3cccc(Cl)c3)c(=O)c3c2c2cc(C)ccc2n3C)c1 | i | . | . | . | i | .
CCc1cc(-c2nnn(CCC3COCCO3)c2CC)ccc1-c1cn(Cc2ccccc2)nn1 (centres undefined) | 1.8µM* | . | . | . | ? | .
Cc1ccc(-c2cc3cccc[n+]3cc2-c2ccc(C)cc2)cc1 | i | ? | -11% | 13µM* | 4.6µM* | ?
Cc1ccc(/C=N/N=C2/NC(=O)C(CC(=O)Nc3ccc(Cl)cc3)S2)o1 (centres undefined) | i | 4% | ? | ? | i | 11µM*
O=C(NNC(=S)Nc1ccccc1C(F)(F)F)C1CC1 | i | 3% | 0% | 6% | i | 20µM*
CC(C)c1ccc(N2C(=O)CSC23C(=O)N(Cc2ccccc2)c2ccccc23)cc1 (centres undefined) | 12µM* | . | . | . | ? | .
O=C(/C=C/c1ccco1)NC(=S)Nc1cc(-c2nc3ccccc3s2)ccc1Cl | ? | ? | ? | 1µM* | i | 0.63µM*
